Experimental data published in PubChem BioAssay.
Active and inactive are the calls of the source.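 Rule for the calls, unless noted: active = fluorescence slope after compound addition differing from the mean of all screened samples at 99.7% confidence, in either direction; inactive = the rest.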

How the values were obtained:
[1] = inhibitors of TNFa-induced NFkB p65 translocation, primary screen, imaging, HUVEC, MLSMR starter and 10KST1 sets (AID 438;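 active = inhibition above 20% together with a positive visual image hit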;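 note: compound added about 3h40 before a 20 min TNFalpha stimulation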;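 for inhibition: signal is the nuclear over cytoplasmic p65 intensity ratio per well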); conditions: HUVEC TNFa-induced p65 nuclear translocation; cell count: measured here: nuclei count (cytotoxicity indicator), at 2.08 µM; inhibition: at 2 µM, stronger effect = higher value, 0% TNFa-plus-vehicle, 100% no-TNFa wells
[2] = inhibitors of mutant huntingtin aggregation, primary screen, imaging, exon1htt(103Q)mCFP cells, high-content imaging (AID 483;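 active = visual image review flags a hit and inhibition of aggregation exceeds 20%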;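 note: compound exposure lasted 3 days before fixation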;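 for nuclei count: percent of the per-plate median nuclei count of sample wells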); conditions: exon1htt(103Q)mCFP cell line, aggregate imaging, at 2 µM; inhibition of aggregation: stronger effect = higher value; nuclei count: measured here: cell count, toxicity
[3] = inhibitors of E-selectin induction by TNFa, primary screen, imaging, HUVEC, immunofluorescence, MLSMR starter and 10KST1 sets (AID 487;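 active = visually confirmed hit in the image check and inhibition above 20%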;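 for inhibition: signal is fraction of cell area covered by stained E-selectin grains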;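 for nuclei count: 100% = median nuclei count of all wells on the same plate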); conditions: HUVEC TNFalpha-induced E-selectin immunofluorescence imaging, at 2 µM; inhibition: stronger effect = higher value; nuclei count: measured here: cell number, toxicity
[4] = target: Voltage-gated potassium channel subunit beta-2 (Rattus norvegicus) (UniProt P62483); assay: KvBeta enzyme negative modulators, primary screen, biochemical, NADPH fluorescence (AID 622;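 active = fluorescence slope higher than the sample average by over 3 SD, cut at about -0.22 in these data, passing the limit was not always enough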;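 note: slope of raw intensity against log time taken from 70 to 1610 s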); conditions: recombinant KvBeta, 4-cyanobenzaldehyde reduction, at 10 µM, stronger effect = higher value
[5] = target: Voltage-gated potassium channel subunit beta-2 (Rattus norvegicus) (UniProt P62483); assay: KvBeta positive modulators, primary screen, biochemical, NADPH fluorescence (AID 623;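 active = NADPH fluorescence slope more negative than the mean of all samples by about 3 SD, 99.7% confidence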;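 note: fluorescence intensity change per second fitted from 20 to 320 s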); conditions: Recombinant KvBeta, NADPH fluorescence decrease slope, 10 min; at 10 µM; stronger effect = lower value
[6] = target: Alpha-2C adrenergic receptor (Homo sapiens) (UniProt P18825); assay: modulators of alpha2C/GIRK thallium flux, primary screen, cell-based, HEK293 alpha2C/GIRK1/2 (AID 624); conditions: thallium flux BTC fluorescence, at 10 µM, actives lie on both sides;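 note: slope of fluorescence ratio to pre-addition baseline per second over 15 to 24 s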
[7] = inhibitors of Sendai virus-induced IRF3 signaling, primary screen, TLR/RLR signaling modifier project, cell-based, Sendai virus stimulus, luciferase, 10K MLSCN set (AID 602276;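 active = inhibition at or above 50% at 10 µM; inactive = inhibition below 50%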;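 note: firefly luciferase from ISG56 promoter only with Renilla not read in this screen; 0% = Sendai virus plus DMSO and 100% = medium plus DMSO without virus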); conditions: HEK293 RL24 IRF3 luciferase reporter, at 10 µM, stronger effect = higher value
[8] = inhibitors of poly I:C-induced TLR3 signaling, primary screen, cell-based, poly I:C stimulus, luciferase, 10K MLSCN set (AID 602277;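 active = inhibition of the reporter signal at or above 50%; inactive = inhibition below 50%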); conditions: HEK293-TLR3 RL24 IRF3 luciferase reporter, at 10 µM, stronger effect = higher value

Chain of Voltage-gated potassium channel subunit beta-2 (Rattus norvegicus) (P62483 whole entry, looked up): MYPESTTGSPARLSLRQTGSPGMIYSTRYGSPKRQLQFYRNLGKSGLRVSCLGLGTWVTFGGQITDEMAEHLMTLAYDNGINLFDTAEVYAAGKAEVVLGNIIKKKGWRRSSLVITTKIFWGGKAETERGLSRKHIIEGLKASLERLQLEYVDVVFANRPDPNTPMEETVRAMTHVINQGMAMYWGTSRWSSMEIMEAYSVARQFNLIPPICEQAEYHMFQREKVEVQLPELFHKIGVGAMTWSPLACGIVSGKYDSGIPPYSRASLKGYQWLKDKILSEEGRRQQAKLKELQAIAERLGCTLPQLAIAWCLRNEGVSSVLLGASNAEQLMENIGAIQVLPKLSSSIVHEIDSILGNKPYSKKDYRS
Chain of Alpha-2C adrenergic receptor (Homo sapiens) (P18825 whole entry, looked up): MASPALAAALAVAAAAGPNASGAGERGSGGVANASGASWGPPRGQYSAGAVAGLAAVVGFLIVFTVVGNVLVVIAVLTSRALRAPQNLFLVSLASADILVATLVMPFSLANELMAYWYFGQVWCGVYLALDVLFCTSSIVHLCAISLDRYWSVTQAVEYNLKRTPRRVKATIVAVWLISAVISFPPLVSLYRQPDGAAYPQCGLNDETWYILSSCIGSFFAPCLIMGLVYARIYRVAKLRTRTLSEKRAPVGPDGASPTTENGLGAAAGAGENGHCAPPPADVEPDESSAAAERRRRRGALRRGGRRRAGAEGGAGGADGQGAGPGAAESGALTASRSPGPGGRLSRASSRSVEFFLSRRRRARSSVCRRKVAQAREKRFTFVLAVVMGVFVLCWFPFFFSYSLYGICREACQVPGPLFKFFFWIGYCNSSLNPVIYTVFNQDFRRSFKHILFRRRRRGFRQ

Row | Structure (SMILES) | cell count [1] | inhibition [1] | inhibition of aggregation [2] | nuclei count [2] | inhibition [3] | nuclei count [3] | fluorescence slope [4] | NADPH fluorescence slope [5] | slope [6] | inhibition [7] | inhibition [8]
1 | Cc1ccc(-n2nnnc2SCC(=O)c2cc(C)n(CC3CCCO3)c2C)cc1 (stereo not drawn) | 452 | 6.3% (inactive) | -11.9% (inactive) | 102% | -52.2% (inactive) | 121% | -0.437 (inactive) | 3.2e-05 (inactive) | 0.00567 (inactive) | 15.1% (inactive) | -0.555% (inactive)
2 | CCOc1cccc2cc(C(=O)N3CCN(C/C=C/c4ccccc4)CC3)c(=O)oc12 | 596 | -3.6% (inactive) | -2.4% (inactive) | 103% | -80.4% (inactive) | 133% | -0.236 (inactive) | -4e-05 (inactive) | 0.00413 (inactive) | 1.41% (inactive) | -10.8% (inactive)
3 | O=C(OCC(=O)N1CCCCCC1)c1cccs1 | 295 | 7.1% (inactive) | 3.3% (inactive) | 103% | 4.3% (inactive) | 107% | -0.53 (inactive) | -5.7e-05 (inactive) | 0.00485 (inactive) | -20.1% (inactive) | -75.3% (inactive)
4 | CCOc1ccc(S(=O)(=O)n2nc(C)cc2C)c2ccccc12 | 355 | -5.4% (inactive) | 0.3% (inactive) | 108% | -52.3% (inactive) | 115% | -0.347 (inactive) | 2e-05 (inactive) | 0.00571 (inactive) | -0.884% (inactive) | -17.2% (inactive)
5 | c1cc2c(cc1Cn1cnnn1)OCO2 | 599 | 2.1% (inactive) | -6.5% (inactive) | 107% | 26.6% (inactive) | 87.2% | -0.492 (inactive) | -6.9e-05 (inactive) | 0.00714 (inactive) | 13.3% (inactive) | 22.4% (inactive)
6 | CC1=C(C(=O)OC2CCCCC2)C(c2cccnc2)n2ncnc2N1 (stereo not drawn) | 271 | -9.3% (inactive) | 10.8% (inactive) | 77.6% | 21.9% (inactive) | 34.7% | -0.327 (inactive) | -6.6e-06 (inactive) | 0.00388 (inactive) | 7.24% (inactive) | 26.4% (inactive)
7 | COc1ccccc1CNC(=O)CCNC(=O)Cn1ccc2ccccc2c1=O | 749 | -23.7% (inactive) | 8.2% (inactive) | 107% | -16.3% (inactive) | 116% | 0.0111 (inactive) | -1.6e-05 (inactive) | 0.00394 (inactive) | 7.16% (inactive) | 6.29% (inactive)
8 | N#Cc1ccccc1Cn1c(=O)n(Cc2ccc(C(=O)NCc3ccco3)cc2)c(=O)c2ccccc21 | 689 | -11.4% (inactive) | -4.5% (inactive) | 83.9% | -47.4% (inactive) | 92.1% | -0.5 (inactive) | 2e-05 (inactive) | 0.00719 (inactive) | 1.35% (inactive) | -0.0219% (inactive)
9 | CCCC1c2ccc(C)n2CCN1C(=O)Nc1ccccc1Cl (stereo not drawn) | 243 | 2.3% (inactive) | -6.4% (inactive) | 100% | -1% (inactive) | 94.7% | -0.564 (inactive) | 2.7e-05 (inactive) | 0.0054 (inactive) | -53.4% (inactive) | -190% (inactive)
10 | Cn1c(=O)n(CCN2CCOCC2)c(=O)c2c1nc1n2CCN1c1ccccc1 | 362 | 14% (inactive) | 27.9% (inactive) | 98.5% | -33.7% (inactive) | 132% | -0.564 (inactive) | 2.6e-05 (inactive) | 0.00592 (inactive) | -6.67% (inactive) | 3.62% (inactive)
11 | Cn1c(=O)[nH]c(=O)c2c1nc(CN1CCN(c3cccc(Cl)c3)CC1)n2CCc1ccccc1 | 683 | -9.7% (inactive) | 6.6% (inactive) | 107% | -90.8% (inactive) | 87.9% | -0.587 (inactive) | 8.1e-06 (inactive) | 0.00654 (inactive) | -13.9% (inactive) | -0.338% (inactive)
12 | CSc1nnc(-c2ccc(NC(=O)CCc3ccccc3)cc2)n1C | 711 | -28.4% (inactive) | -1.8% (inactive) | 100% | -79.2% (inactive) | 120% | -0.474 (inactive) | -3e-05 (inactive) | 0.00726 (inactive) | -3.25% (inactive) | 15.4% (inactive)
13 | COc1ccc(-c2nnc(SCC(=O)NC(C)c3ccccc3)o2)cc1 (stereo not drawn) | 617 | 4.4% (inactive) | -59% (inactive) | 104% | -7.4% (inactive) | 111% | -0.593 (inactive) | -2.5e-05 (inactive) | 0.00661 (inactive) | 5.82% (inactive) | 18.9% (inactive)
14 | COC(=O)[C@H](C)NC(=O)NCc1ccc(F)cc1 | 589 | -23.8% (inactive) | 24.3% (inactive) | 100% | -131% (inactive) | 96.1% | -0.622 (inactive) | -1.3e-05 (inactive) | 0.00843 (inactive) | 6.37% (inactive) | -35.7% (inactive)
15 | COc1ccc(N2CCN(C(c3cccs3)c3nnnn3C3CCCC3)CC2)cc1 (stereo not drawn) | 219 | 12.7% (inactive) | 1.6% (inactive) | 104% | -10.3% (inactive) | 88.2% | -0.614 (inactive) | -1.5e-08 (inactive) | 0.00587 (inactive) | 1.77% (inactive) | 11.1% (inactive)
16 | C/C(N)=C(/C#N)C(=O)CSc1nnc(Nc2c(C)cccc2C)s1 | 354 | 13.1% (inactive) | 8.1% (inactive) | 70.3% | -30.9% (inactive) | 119% | -0.586 (inactive) | -5.6e-05 (inactive) | 0.00543 (inactive) | 6.86% (inactive) | 2.86% (inactive)
17 | COc1ccccc1Cn1nnc2c(=O)[nH]c(C3CCN(C(=O)c4ccccc4Cl)CC3)nc21 | 324 | 3.2% (inactive) | 1.4% (inactive) | 109% | -5.4% (inactive) | 98% | -0.624 (inactive) | -1.1e-05 (inactive) | 0.00545 (inactive) | 18.5% (inactive) | 40.2% (inactive)
18 | Cc1cccc(C2CC(c3ccc(Br)cc3)Nc3nc(N)nn32)c1 (stereo not drawn) | 683 | -15.7% (inactive) | -3% (inactive) | 95.1% | -5.8% (inactive) | 105% | -0.443 (inactive) | -5.3e-05 (inactive) | 0.00633 (inactive) | 20.8% (inactive) | 25.1% (inactive)
19 | COc1ccc(N2CCN(c3ccc(N)cc3C#N)CC2)cc1 | 744 | -6.6% (inactive) | 28.1% (inactive) | 102% | -65.8% (inactive) | 104% | -0.593 (inactive) | -2.3e-05 (inactive) | 0.00782 (inactive) | 3.39% (inactive) | 21.5% (inactive)
20 | O=C(NCc1cccs1)c1cc2c(s1)-c1ccccc1OC2 | 674 | 1.6% (inactive) | -25.1% (inactive) | 98.2% | -49.2% (inactive) | 108% | -0.122 (inactive) | -3.3e-06 (inactive) | 0.00728 (inactive) | -42% (inactive) | -187% (inactive)
21 | Cc1ccc2cc(C#N)c(NCCCNC(=O)C3CCCO3)nc2c1 (stereo not drawn) | 271 | -2.8% (inactive) | -8.8% (inactive) | 82.7% | -25.3% (inactive) | 116% | -0.476 (inactive) | -9.9e-05 (inactive) | 0.00509 (inactive) | 9.51% (inactive) | 10.8% (inactive)
22 | CC1(C)CC(=O)N(CC(=O)NCc2ccccc2)c2ccccc2S1(=O)=O | 807 | -1.7% (inactive) | -7.8% (inactive) | 123% | -20% (inactive) | 120% | -0.602 (inactive) | 1.2e-05 (inactive) | 0.00666 (inactive) | 12.3% (inactive) | 20.7% (inactive)
23 | O=C(NCCOC(=O)C1COc2ccccc2O1)C1COc2ccccc2O1 (stereo not drawn) | 357 | -2.1% (inactive) | -2% (inactive) | 106% | -99.1% (inactive) | 128% | -0.48 (inactive) | -3.8e-05 (inactive) | 0.00608 (inactive) | -2.25% (inactive) | 19.3% (inactive)
24 | COc1ccc(CCNC(=O)c2cc3sc(Cl)cc3n2C)cc1OC | 611 | 4.1% (inactive) | -8.1% (inactive) | 99.5% | 2.3% (inactive) | 89% | -0.626 (inactive) | -4e-05 (inactive) | 0.00715 (inactive) | -15.3% (inactive) | -18.8% (inactive)
25 | Cc1cccc(Nc2nc3c(c(=O)n(C)c(=O)n3C)n2Cc2ccccc2)c1 | 470 | 7.2% (inactive) | 6.5% (inactive) | 94.7% | -73.5% (inactive) | 106% | -0.588 (inactive) | -2.8e-05 (inactive) | 0.00618 (inactive) | 3.57% (inactive) | 20.4% (inactive)
26 | COc1ccc(NC(=O)Nc2ccc(C)cc2OC(F)F)cc1OC | 335 | -6.5% (inactive) | 6.2% (inactive) | 91.2% | -38.2% (inactive) | 94.2% | -0.422 (inactive) | -5.1e-05 (inactive) | 0.00406 (inactive) | 1.59% (inactive) | -6.11% (inactive)
27 | O=C(COc1ccc(S(=O)(=O)NC2CCCCC2)cc1Cl)NCC1CCCO1 (stereo not drawn) | 310 | -13.4% (inactive) | -14.2% (inactive) | 124% | -111% (inactive) | 95.6% | -0.415 (inactive) | -1.9e-05 (inactive) | 0.00646 (inactive) | 3.07% (inactive) | 9.97% (inactive)
28 | O=S(=O)(c1ccc2ccccc2c1)N1CCCCC1 | 424 | 2.6% (inactive) | 7% (inactive) | 104% | 20.8% (inactive) | 104% | -0.413 (inactive) | -2.4e-06 (inactive) | 0.00701 (inactive) | 13.9% (inactive) | 33.1% (inactive)
